TEAD-YAP block: TEAD-YAP interaction inhibition. inhibition, % at 9.12 µM. 640,000 tested, 1.4% active. HEK-TIYL cells, TEAD-Gal4/YAP UAS-luciferase luminescence; in the data active means inhibition above about 32%
MITF primary: inhibitors of human MITF; AID 1259374; AlphaScreen MITF homodimerization, bead proximity signal; inhibition, % at 2.6 µM; 650,000 tested, 0.91% active; in the data active means inhibition above about 50%
FBW7 act: human FBW7 E3 ligase activation, primary screen; AlphaScreen FBW7–phospho-cyclin E peptide binding, activator screen; AID 1259310; 650,000 tested, 0.13% active; normalized activity (activation), % at 26.1 µM; in the data active means normalized activity above about 1.9%;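 further: purified mutant Fbw7 with reduced substrate affinity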
Target sequence (Q969H0 whole entry, looked up): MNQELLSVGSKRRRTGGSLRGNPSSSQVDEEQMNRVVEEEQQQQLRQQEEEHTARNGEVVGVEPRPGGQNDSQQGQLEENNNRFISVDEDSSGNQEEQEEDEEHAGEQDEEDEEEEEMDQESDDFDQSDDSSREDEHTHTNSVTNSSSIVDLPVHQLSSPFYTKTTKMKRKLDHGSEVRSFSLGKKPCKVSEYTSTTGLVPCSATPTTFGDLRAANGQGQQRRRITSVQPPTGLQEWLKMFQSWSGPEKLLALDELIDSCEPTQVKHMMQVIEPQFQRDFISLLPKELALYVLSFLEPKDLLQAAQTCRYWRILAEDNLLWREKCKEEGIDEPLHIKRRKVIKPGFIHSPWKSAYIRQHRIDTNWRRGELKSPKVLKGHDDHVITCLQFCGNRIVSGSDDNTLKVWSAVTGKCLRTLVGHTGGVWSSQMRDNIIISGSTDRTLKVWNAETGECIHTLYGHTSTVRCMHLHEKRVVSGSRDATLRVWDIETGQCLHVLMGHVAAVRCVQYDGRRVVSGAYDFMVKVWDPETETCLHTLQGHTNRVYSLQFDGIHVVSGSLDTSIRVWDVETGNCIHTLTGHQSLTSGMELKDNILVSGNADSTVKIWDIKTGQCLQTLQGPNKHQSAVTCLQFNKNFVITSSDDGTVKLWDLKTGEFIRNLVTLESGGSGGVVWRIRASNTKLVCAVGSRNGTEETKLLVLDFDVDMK
GPR151 ag: activates the human receptor GPR151. Q8TDV0. activation, % at 11.2 µM. 650,000 tested, 1% active. PathHunter beta-arrestin GPR151 cells, luminescence; in the data active means activation above about 4.9%
Large screens that a line does not name were inactive. Rows were chosen to be rich in hits. Some 3.5% of all compounds tested hit in one or more screens of this group.

COc1cccc(C(=O)Nc2cccc(OC(=O)c3cc(S(=O)(=O)N4CCCCC4)ccc3Cl)c2)c1	TEAD-YAP block 47
O=C(Nc1cnc2ccccc2c1)c1cccc(F)c1	TEAD-YAP block 36
COc1ccccc1NC(=O)CSc1nc2cc3c(cc2cc1C#N)OCCO3	TEAD-YAP block 62.1
CC(C)(C)C(Cn1ccnc1)NCc1c(C(=O)N2CCOCC2)nc2ccccn12 (stereo not given)	none
Cc1cnc(NC(=O)c2ccccc2F)s1	TEAD-YAP block 64.0
CCOC(=O)c1c(C)n(-c2ccc(OC)cc2)c2ccc(OC)cc12	none
Cc1ccccc1-n1c(C)nc2sc3c(c2c1=O)CCC3	none
O=C(c1ccccc1)n1c(=S)nc2ccccn21	TEAD-YAP block 40.2
CC(=O)COc1coc(CN2CCN(c3ccc(F)cc3)CC2)cc1=O	none
O=C1C(Cl)=C(Nc2ccccc2O)C(=O)N1c1ccccc1	none
CSc1ccccc1NC(=O)CNC(=O)c1c[nH]c2ccccc12	none
CCCc1cc2c(=O)c(-c3ccc4c(c3)OCO4)c(CC)oc2cc1O	none
O=C(Nc1ccc(Cn2ccnc2)cc1)c1cccc(-n2cc(NC(=O)C3CCc4ccccc43)cn2)c1 (stereo not given)	TEAD-YAP block 37.1
O=C(O)c1ccc2c(c1)C(=O)N(Nc1ccccc1[N+](=O)[O-])C2=O	TEAD-YAP block 48
Cc1c(O)ccc2c1oc(=O)c1ccccc12	none
CCn1nc(C)cc1C(=O)Nc1nc(-c2ccc(C(C)C)cc2)cs1	TEAD-YAP block 38
Cc1cccc(Cn2c(NCCO)nc3c2c(=O)n(C)c(=O)n3C)c1	TEAD-YAP block 42
O=C(NCc1ccccc1)c1ccnc(Nc2ccc(N3CCOCC3)cc2)c1	none
CC(=O)c1cccc(-c2nc(NCCc3ccc(O)cc3)c3ncn(C(C)C)c3n2)c1	TEAD-YAP block 63
O=C(CCNC(=O)OCc1ccccc1)NC1CCCCC1	none
COc1ccc2cc3c(N)nn(C(=O)Cc4ccccc4OC)c3nc2c1	TEAD-YAP block 33
COc1ccccc1-n1c(C)cc(/C=C2/C(=N)N3C=CSC3=NC2=O)c1C	TEAD-YAP block 94.3
NC(=O)C(C(=O)/C=C/c1ccc(Cl)cc1)=C1SCCS1	TEAD-YAP block 44
COC(=O)c1ccccc1NC(=O)COc1ccc(F)cc1	none
Cc1cc2cc3c(N)c(C(=O)Nc4nc(C)c(C)s4)sc3nc2cc1C	FBW7 act 46.2
COc1cc(C(=O)NCC(=O)N/N=C/c2ccncc2)cc(OC)c1OC	none
COC(=O)c1sc(N)c(C(=O)OC)c1COC(=O)c1c(C)noc1C	TEAD-YAP block 46
O=C1C2=C(Nc3[nH]c(=O)[nH]c(=O)c3C2c2ccc(Cl)cc2)c2ccccc21 (stereo not given)	TEAD-YAP block 41.7
OCCNC1CCCc2c1[nH]c1ccc(Br)cc21 (stereo not given)	none
Cc1cccn2c(=O)c3cc(C#N)c(=O)n(-c4ccccc4Cl)c3nc12	none
N[C@@H](Cc1ccccc1)c1nc2ccc(-c3cn[nH]c3)cc2c(=O)[nH]1	TEAD-YAP block 75
CO[C@H]1[C@@H]([C@@]2(C)O[C@@H]2CC=C(C)C)[C@]2(CC[C@H]1OC(=O)/C=C/C=C/C=C/C=C/C(=O)O)CO2	TEAD-YAP block 46
O=c1cc2oc3cc(O)c(O)cc3c(-c3ccc4c(c3)OCO4)c-2cc1O	MITF primary 113
COCc1cc(CN2CCN(C)CC2)c(O)c2ncccc12	MITF primary 101
CCOC(=O)NC(c1ccccc1)C(C(=O)OCC)C(=O)OCC (stereo not given)	FBW7 act 2.3
Cc1nnc(NC(=O)C(C)N2CCN(C)CC2)s1 (stereo not given)	none
CCc1ccc(NC(=O)c2cc3nc(-c4ccccc4)cc(C(F)(F)F)n3n2)cc1	none
Cc1cc2nc(SCC(=O)NC(C)(C)C)[nH]c2cc1C	none
COc1ccccc1C(=O)NNC(=O)c1cccc(O)c1	TEAD-YAP block 79
O=C(COC(=O)C1CC(=O)N(CCc2ccccc2)C1)c1ccc(Br)s1 (stereo not given)	none
COc1ccc(CNC(=O)N2CCCC(c3nnc(-c4ccccc4F)s3)C2)cc1 (stereo not given)	none
COc1cc(C)c(/C=C2/NC(=O)NC2=O)cc1C(C)C	TEAD-YAP block 44
Cc1cc(C)c2oc(-c3cccc(NC(=O)COc4cc(C)c(Cl)c(C)c4)c3)nc2c1	TEAD-YAP block 42
CC(C)c1ccc2oc(-c3ccc(NC(=O)COc4ccccc4)cc3)nc2c1	TEAD-YAP block 68.7
NC(=O)c1ccc(NC(=O)COC(=O)c2ccc(C(=O)c3ccccc3)cc2)cc1	none
COc1ccc(Cc2nnc(SCc3nc4ccccc4c(=O)[nH]3)o2)cc1	none
CCN(CC)c1ccc(/C=N/NC(=O)c2c(-c3ccccc3)noc2C)c(O)c1	none
Cc1no[n+]([O-])c1COc1ccc(C=C2C(=O)NC(=S)NC2=O)cc1	none
CCN1/C(=C/c2ccc3cc(C)ccc3[n+]2CC)Sc2ccc(O)cc21	TEAD-YAP block 87
NC(=O)c1ccsc1NC(=O)/C=C/c1ccccc1	TEAD-YAP block 81
Cc1oc(-c2ccc(Cl)cc2)nc1CSCC(=O)NC1CC1	none
CCOc1ccccc1OCC(=O)Nc1cccc([N+](=O)[O-])c1	none
CC(C)c1ccc(-c2csc(NC(=O)c3cc(Cl)cc(Cl)c3)n2)cc1	none
CN(C)c1ccc(N=Cc2c[nH]c3ccccc23)cc1	TEAD-YAP block 68
Cc1ccc(NC(=O)CN(C)CC(=O)Nc2ccc(F)c(F)c2F)c(Cl)c1	none
O=C1N=C(N2CCOCC2)S/C1=C\c1ccc(O)cc1	TEAD-YAP block 39
O=C(COc1ccccc1)Nc1ccc2nn(-c3ccccc3)nc2c1	none
Cc1nc2c(C(=O)NCCc3ccccc3)c[nH]n2c(=O)c1Cl	none
CC(C)(C)C(=O)Nc1nnc(SCC(=O)NO)s1	none
Cc1nc(-c2ccc(NC(=O)c3cc4cc(Br)cc(Br)c4oc3=O)cc2)cs1	none
O=C(N/N=C/c1ccc(O)c(O)c1O)C1COc2ccccc2O1 (stereo not given)	MITF primary 55.3
COc1cc(OC)c(OC)cc1CN1CCN(S(=O)(=O)c2ccc(Cl)cc2)CC1	none
Cc1cc(C)nc(NS(=O)(=O)c2ccc(Nc3ncnc(N)c3[N+](=O)[O-])cc2)n1	none
NC(=O)c1ccc(-c2nnc(N3CCOCC3)c3ccccc23)cc1	none
Cc1cccc(NC(=O)c2ccc3c(c2)OCCO3)n1	none
COc1ccc(C2SCCN2S(=O)(=O)c2ccc(NC(C)=O)cc2)cc1 (stereo not given)	none
O=[N+]([O-])c1nn(-c2cccc(Cl)c2)n(O)c1=Nc1ccccc1F	none
c1ccc(-n2cnc3c(NCc4nc5ccccc5[nH]4)nc(Nc4ccc(-n5ccnc5)cc4)nc32)cc1	TEAD-YAP block 57
O=C1CS/C(=N/N=C/c2ccccc2)N1	none
COc1ccc(C(=O)N/N=C/c2cc(OC)c(O)c(OC)c2)cc1OC	none
CCCN(CC(=O)Nc1cc(C)on1)S(=O)(=O)c1cccc(C(F)(F)F)c1	none
Cc1nc(-c2ccc(NC(=O)c3ccccc3)cc2)cs1	TEAD-YAP block 51
Cc1n[nH]c(C)c1CCC(=O)N/N=C\c1ccc(C(C)(C)C)cc1	none
COC(=O)Nc1nc2ccc(C(=O)c3cccs3)cc2[nH]1	TEAD-YAP block 56.2
COc1cc(Nc2cc(Nc3ccccn3)ncn2)cc(OC)c1OC	none
Cc1nnc(SC(C)C(=O)Nc2ccc3nc(SCC(=O)N4CCc5ccccc54)sc3c2)s1 (stereo not given)	TEAD-YAP block 35
O=C(NCC1CCCCC1)C1CCCN1C(=O)NC1CCCCC1 (stereo not given)	none
COc1cc(/C=C2\SC(N)=NC2=O)ccc1OCC(=O)Nc1ccc(C)cc1	TEAD-YAP block 34

Bioassay records deposited in PubChem by The Scripps Research Institute Molecular Screening Center.
